Data reported in PubChem BioAssay (NCI).
“And” between values parts separate entries of the source, which are not always exact repeats. Equal entries are not always repeated. This is part of a sample that, as a whole, favours compounds with a hit. Of some 83,000 tested, about 20% had one in any assay.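 Results are percent growth after 48 hours of single-concentration exposure. 100 means growth as in untreated cells, lower positive values show inhibition; negative values down to -100 show cell death.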 A number with no mark means an inactive call. The source made the active and inactive calls. How the source made its calls: active means growth percent below 10; inactive means the rest.

What follows are molecules tested on HCT-15 colon (assay: NCI-60 one-dose screen, 48 h (100 = growth as untreated, 0 = no growth, -100 = all killed)). Settings: 10 µM unless noted.

Row | Compound | growth
1 | C[N+]1=C(/C=C\C=C\c2ccccc2)C(C)(C)c2ccccc21 | 14.2%
2 | O=C(/C=C/C12c3ccccc3C(c3ccccc31)C1C(=O)NC(=O)C12)c1ccncc1 (stereo unspecified) | 4.66% (active)
3 | CN1CCN(Cc2ccc(NC(=O)c3nc4ccc5[nH]ncc5c4c4c3CCCC4)cc2C(F)(F)F)CC1 | -74.6% (active)
4 | CC(=O)c1nn(-c2ccccc2)/c(=N/N=Cc2cn(-c3ccccc3)nc2-c2cc3ccccc3oc2=O)s1 | 98.1%
5 | CN1CCN(Cc2ccc(NC(=O)c3cccc(C#Cc4c(N)ncc5ccc(F)cc45)c3)cc2C(F)(F)F)CC1 | -77.9% (active)
6 | CCN(C(=O)N1CCN(c2cc3c(cc2F)c(=O)c(C(=O)O)cn3C2CC2)CC1)c1nc(-c2ccccc2)cs1 | 9.62% (active)
7 | COc1ccc(-c2ccccc2)cc1-c1c(Nc2cc(Cl)cc(Cl)c2O)c(=O)c1=O | 10.2%
8 | COc1cc(CO)cc2cc3ccccc3nc12 | 106%
9 | N=C(N)c1ccc(-c2ccc(-c3ccc(Cl)c(Cl)c3)s2)cc1 | -62.5% (active)
10 | Cc1c(C(=O)OCCCCOC(=O)c2c(C)n(C)c3scc[n+]23)[n+]2ccsc2n1C | 106%
11 | COc1ccc(/C(C)=C(\c2ccc(OCCN3CCOCC3)cc2)c2ccc(OC(=O)C3CCCCC3)cc2)cc1 | 102%
12 | CCOc1ccccc1NC(=O)c1cc2ccccc2cc1O | 45.4%
13 | O=S(=O)(Nc1ccc(F)cc1)c1ccc(-c2cnc(C3CC3)o2)cc1 | 19.9%
14 | CN(C)c1ccc2nc3ccc(=O)cc-3sc2c1 | 36.2% and 37.2%
15 | COC(=O)N/N=C/c1c[n+]([O-])c2ccccc2[n+]1[O-] | 106%
16 | COc1cc(F)c(/C=C/c2cc(/C=C/c3cc(OC)c(OC)cc3F)n(-c3cc(F)cc(F)c3)n2)cc1OC | 11.5%
17 | Clc1ccc(CNc2ccc3nc(CCC4CCCCC4)[nH]c3c2)cc1 | 9.61% (active)
18 | FC(F)(F)Sc1ccc(/C=C/c2cc(/C=C/c3ccc(SC(F)(F)F)cc3)n(-c3ccccc3)n2)cc1 | 100%

Row | Compound | growth
19 | CC(=O)N1N=C(c2ccc(Nc3nc(Nc4ccc(F)cc4)nc(Nc4ccc(F)cc4)n3)cc2)CC1c1ccccc1 (stereo unspecified) | 89.3%
20 | COC1/C=C/OC2(C)Oc3c(C)c(O)c4c(O)c(c(C=NOC(c5ccccc5)c5ccccc5)c(O)c4c3C2=O)NC(=O)/C(C)=C/C=C/C(C)C(O)C(C)C(O)C(C)C(OC(C)=O)C1C (stereo unspecified) | 13.2%
21 | Nc1ccccc1SC(CC(=O)c1ccccc1)c1ccc([N+](=O)[O-])cc1 (stereo unspecified) | 87.7% and 59%
22 | Cc1ccc(/C=C/c2c(C(=O)/C=C/c3ccccc3)c(C)nc3ccccc23)cc1 | -24.6% (active)
23 | COc1ccc(/C=C(\C#N)c2cc3ccccc3[nH]2)cc1 | 14%
24 | Cc1ccc(Cl)cc1N1CCN(C(=O)[C@@H]2C[C@@H]2c2ccc(F)cc2)CC1 | 85.4%
25 | COc1ccc(/C=C2/C(=O)N=C3N2NC(c2ccccc2)=CN3c2ccccc2)cc1 | 109%
26 | COc1ccc2nc3cc(Cl)ccc3c(NCCCNCCC(C)O)c2c1 (stereo unspecified) | 2.36% (active)
27 | COc1ccc(-c2nc(Cl)c3c(C)nn(-c4ccc(F)cc4)c3n2)cc1 | 110%
28 | C=CCOc1ccc(/C=C2\SC(=S)N(CCc3ccc(O)cc3)C2=O)cc1 | 82.9%
29 | O=C1N=c2ccccc2=C1c1sc(=S)n(C2CC(=O)N(c3ccc(Cl)cc3)C2=O)c1O (stereo unspecified) | 93.7%
30 | COc1c(O)c(O)cc2c3c(oc12)CC(c1ccc2c(c1)OCO2)CC3=O (stereo unspecified) | 42.1%
31 | O=C(c1cccc(Br)c1)N1CCN(c2ccnc3cc(Cl)ccc23)CC1 | 90.3%
32 | Cc1ccc(S(=O)(=O)OC[C@@]2(C)CC[C@]3(C)CC[C@]4(C)C(=C3C2)C=C[C@@H]2[C@@]3(C)CCCNC(C)(C)[C@@H]3CC[C@]24C)cc1 | -74.5% (active)
33 | Oc1ccccc1C=Nc1ccc(N2CCN(c3ccccc3)CC2)cc1 | 99.8%
34 | Fc1ccc(NC(c2ccc(F)cc2)C2CCN(CCCCc3ccccc3)CC2)cc1 (stereo unspecified) | 29.3%
35 | NCCOCCOc1ccccc1 | 104%
36 | COc1ccc(/C=C/C(=O)c2cc3c(N)c(C(=O)Nc4ccccc4)sc3nc2C)cc1 | 5.97% (active)
